According to PMC7862700, “An all-to-all approach to the identification of sequence-specific readers for epigenetic DNA modifications on cytosine”:

What was measured:
Test in all cases: DAPPL (digital affinity profiling via proximity ligation, sequencing); 10 mM Tris-HCl pH 7.5, 50 mM NaCl, 1 mM DTT, 4% glycerol, room temperature, 30 min; GST-TFs on glutathione beads, 16-mer random dsDNA library, 0.1% formaldehyde crosslink after washing; high values mean tight binding
FEV = molecular target: T1, FEV (Homo sapiens, UniProt Q99581 1-238); conditions: protein: recombinant; tags: N-terminal GST; dsDNA, one strand shown
T1 sequence: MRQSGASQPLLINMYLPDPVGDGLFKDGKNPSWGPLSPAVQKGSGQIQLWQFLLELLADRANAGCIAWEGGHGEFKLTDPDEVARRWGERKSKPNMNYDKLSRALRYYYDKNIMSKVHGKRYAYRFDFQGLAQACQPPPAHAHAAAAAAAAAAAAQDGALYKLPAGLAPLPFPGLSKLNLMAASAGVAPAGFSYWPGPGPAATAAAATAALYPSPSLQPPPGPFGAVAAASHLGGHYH
How it was run: (§1)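 Sequencing on an Illumina NextSeq500 followed washing, crosslinking with 0.1% formaldehyde, proximity ligation (BsaI/T4 ligase, 1 h, 37 °C) and PCR amplification of pools that had been incubated for 30 min at room temperature with 200 nmole of a random double-stranded 16-mer DNA library in Tris/NaCl/DTT/glycerol buffer. Each pool held DNA-barcoded human transcription factors, expressed in yeast as GST fusions and captured on glutathione beads, plus a tag-only sample. Binding signal is a hexamer's read frequency for a factor divided by its frequency in the tag-only sample.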

ETV5 = ETV5 (Homo sapiens, UniProt P41161 1-510); conditions: protein: recombinant; tags: N-terminal GST; dsDNA, one strand shown
Chain of ETV5 (P41161 whole entry): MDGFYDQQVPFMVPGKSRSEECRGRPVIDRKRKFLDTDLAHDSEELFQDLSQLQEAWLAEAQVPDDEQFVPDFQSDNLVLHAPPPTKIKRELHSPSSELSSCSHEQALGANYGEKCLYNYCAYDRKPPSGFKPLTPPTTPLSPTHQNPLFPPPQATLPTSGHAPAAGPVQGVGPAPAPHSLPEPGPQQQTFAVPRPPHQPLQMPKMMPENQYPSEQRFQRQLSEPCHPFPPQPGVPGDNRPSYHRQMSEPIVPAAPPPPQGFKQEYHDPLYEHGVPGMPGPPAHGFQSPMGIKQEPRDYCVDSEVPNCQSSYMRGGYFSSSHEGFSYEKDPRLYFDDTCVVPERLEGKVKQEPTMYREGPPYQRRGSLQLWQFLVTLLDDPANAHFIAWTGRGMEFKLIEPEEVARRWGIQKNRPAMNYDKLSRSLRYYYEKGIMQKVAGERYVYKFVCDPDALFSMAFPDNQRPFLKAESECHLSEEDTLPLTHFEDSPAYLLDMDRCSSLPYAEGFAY
How it was run: as §1

HSF1 = HSF1 (Homo sapiens, UniProt Q00613 1-529); conditions: protein: recombinant; tags: N-terminal GST; chain copies: 3; dsDNA, one strand shown
Chain of HSF1 (Q00613 whole entry): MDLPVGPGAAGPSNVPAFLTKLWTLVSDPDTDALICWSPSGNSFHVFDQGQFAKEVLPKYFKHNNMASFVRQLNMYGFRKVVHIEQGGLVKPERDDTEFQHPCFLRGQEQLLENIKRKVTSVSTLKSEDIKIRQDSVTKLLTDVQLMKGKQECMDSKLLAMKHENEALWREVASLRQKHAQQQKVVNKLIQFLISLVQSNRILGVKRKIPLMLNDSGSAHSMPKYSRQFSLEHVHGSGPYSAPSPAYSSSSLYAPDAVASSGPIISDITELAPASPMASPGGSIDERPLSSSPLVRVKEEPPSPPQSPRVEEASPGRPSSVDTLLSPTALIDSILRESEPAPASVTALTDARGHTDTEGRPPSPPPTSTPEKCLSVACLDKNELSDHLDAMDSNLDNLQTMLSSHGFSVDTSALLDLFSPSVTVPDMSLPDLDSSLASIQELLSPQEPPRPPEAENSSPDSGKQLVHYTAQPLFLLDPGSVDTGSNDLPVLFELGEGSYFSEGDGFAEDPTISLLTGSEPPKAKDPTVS
How it was run: as §1

SPIC = molecular target: T2, SPIC (Homo sapiens, UniProt Q8N5J4 1-248); conditions: protein: recombinant; tags: N-terminal GST; dsDNA, one strand shown
T2 sequence: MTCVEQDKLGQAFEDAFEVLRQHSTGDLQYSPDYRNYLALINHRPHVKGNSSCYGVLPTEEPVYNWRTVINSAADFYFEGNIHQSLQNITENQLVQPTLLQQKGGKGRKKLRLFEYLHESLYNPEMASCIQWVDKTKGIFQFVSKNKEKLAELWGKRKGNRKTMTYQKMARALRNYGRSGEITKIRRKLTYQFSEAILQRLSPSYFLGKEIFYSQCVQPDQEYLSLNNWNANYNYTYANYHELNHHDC
How it was run: as §1

ELF4 = ELF4 (Homo sapiens, UniProt Q99607 1-663); conditions: protein: recombinant; tags: N-terminal GST; dsDNA, one strand shown
Chain of ELF4 (Q99607 whole entry): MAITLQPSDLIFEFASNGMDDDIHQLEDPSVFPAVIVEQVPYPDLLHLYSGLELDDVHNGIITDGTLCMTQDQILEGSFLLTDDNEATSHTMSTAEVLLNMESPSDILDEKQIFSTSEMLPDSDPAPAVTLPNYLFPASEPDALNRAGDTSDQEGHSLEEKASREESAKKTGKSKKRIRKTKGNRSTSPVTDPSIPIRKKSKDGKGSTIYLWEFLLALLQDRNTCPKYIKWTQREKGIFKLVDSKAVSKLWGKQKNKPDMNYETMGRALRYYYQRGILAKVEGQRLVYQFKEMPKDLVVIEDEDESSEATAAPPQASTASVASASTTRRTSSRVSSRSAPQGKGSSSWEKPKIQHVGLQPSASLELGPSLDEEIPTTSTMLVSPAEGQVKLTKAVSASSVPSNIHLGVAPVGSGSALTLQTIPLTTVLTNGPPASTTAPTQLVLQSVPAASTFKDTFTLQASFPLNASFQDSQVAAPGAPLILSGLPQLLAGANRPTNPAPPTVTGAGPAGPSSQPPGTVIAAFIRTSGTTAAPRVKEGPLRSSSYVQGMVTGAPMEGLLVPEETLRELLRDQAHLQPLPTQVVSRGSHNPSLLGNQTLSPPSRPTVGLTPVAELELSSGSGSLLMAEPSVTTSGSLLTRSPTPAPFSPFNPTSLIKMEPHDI
How it was run: as §1

ELK4 = molecular target: T3, ELK4 (Homo sapiens, UniProt P28324-2 1-405); conditions: protein: recombinant; tags: N-terminal GST; dsDNA, one strand shown
T3 sequence: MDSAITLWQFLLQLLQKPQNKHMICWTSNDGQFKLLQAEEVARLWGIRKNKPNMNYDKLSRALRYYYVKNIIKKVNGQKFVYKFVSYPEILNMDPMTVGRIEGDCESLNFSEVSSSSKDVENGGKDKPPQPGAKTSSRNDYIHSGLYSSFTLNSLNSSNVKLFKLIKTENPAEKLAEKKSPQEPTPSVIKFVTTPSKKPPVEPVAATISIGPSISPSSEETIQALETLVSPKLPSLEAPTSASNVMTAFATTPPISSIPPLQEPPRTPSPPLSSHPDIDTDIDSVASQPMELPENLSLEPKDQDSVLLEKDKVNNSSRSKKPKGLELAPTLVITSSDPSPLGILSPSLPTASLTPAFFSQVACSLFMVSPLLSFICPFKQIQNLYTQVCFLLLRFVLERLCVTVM
How it was run: as §1

ETV2 = molecular target: T4, ETV2 (Homo sapiens, UniProt O00321 1-342); conditions: protein: recombinant; tags: N-terminal GST; dsDNA, one strand shown
T4 sequence: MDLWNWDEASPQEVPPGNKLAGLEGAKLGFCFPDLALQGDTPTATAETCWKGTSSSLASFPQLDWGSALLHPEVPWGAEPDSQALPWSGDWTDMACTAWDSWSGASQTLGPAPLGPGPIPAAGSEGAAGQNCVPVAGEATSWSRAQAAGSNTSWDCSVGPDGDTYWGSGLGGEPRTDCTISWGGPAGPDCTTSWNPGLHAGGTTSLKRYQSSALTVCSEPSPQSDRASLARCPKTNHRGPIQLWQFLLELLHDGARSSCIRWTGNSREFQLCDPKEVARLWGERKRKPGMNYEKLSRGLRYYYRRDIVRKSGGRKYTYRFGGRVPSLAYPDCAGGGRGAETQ
How it was run: as §1

ELF3 = molecular target: T5, ELF3 (Homo sapiens, UniProt P78545 1-371); conditions: protein: recombinant; tags: N-terminal GST; dsDNA, one strand shown
T5 sequence: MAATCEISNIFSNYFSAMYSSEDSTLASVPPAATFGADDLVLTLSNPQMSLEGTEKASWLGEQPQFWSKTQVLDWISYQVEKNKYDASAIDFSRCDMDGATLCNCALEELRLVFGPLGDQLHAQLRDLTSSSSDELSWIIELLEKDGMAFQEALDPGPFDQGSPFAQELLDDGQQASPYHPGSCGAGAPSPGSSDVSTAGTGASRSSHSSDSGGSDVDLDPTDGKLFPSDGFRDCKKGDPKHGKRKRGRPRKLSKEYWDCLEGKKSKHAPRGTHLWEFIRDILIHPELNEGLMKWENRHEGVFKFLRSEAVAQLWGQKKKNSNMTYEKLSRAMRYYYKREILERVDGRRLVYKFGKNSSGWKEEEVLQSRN
How it was run: as §1

CRX = CRX (Homo sapiens, UniProt O43186 1-299); conditions: protein: recombinant; tags: N-terminal GST; dsDNA, one strand shown
Chain of CRX (O43186 whole entry): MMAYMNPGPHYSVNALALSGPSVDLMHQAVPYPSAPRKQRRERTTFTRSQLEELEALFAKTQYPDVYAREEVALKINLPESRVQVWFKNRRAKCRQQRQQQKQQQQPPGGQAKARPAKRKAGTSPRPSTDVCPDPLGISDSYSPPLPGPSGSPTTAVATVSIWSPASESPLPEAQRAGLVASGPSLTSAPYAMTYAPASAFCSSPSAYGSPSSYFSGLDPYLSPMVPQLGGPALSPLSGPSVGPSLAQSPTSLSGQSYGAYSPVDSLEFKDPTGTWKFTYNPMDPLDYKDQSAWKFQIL
How it was run: as §1

ETV1 = ETV1 (Homo sapiens, UniProt P50549 1-477); conditions: protein: recombinant; tags: N-terminal GST; dsDNA, one strand shown
Chain of ETV1 (P50549 whole entry): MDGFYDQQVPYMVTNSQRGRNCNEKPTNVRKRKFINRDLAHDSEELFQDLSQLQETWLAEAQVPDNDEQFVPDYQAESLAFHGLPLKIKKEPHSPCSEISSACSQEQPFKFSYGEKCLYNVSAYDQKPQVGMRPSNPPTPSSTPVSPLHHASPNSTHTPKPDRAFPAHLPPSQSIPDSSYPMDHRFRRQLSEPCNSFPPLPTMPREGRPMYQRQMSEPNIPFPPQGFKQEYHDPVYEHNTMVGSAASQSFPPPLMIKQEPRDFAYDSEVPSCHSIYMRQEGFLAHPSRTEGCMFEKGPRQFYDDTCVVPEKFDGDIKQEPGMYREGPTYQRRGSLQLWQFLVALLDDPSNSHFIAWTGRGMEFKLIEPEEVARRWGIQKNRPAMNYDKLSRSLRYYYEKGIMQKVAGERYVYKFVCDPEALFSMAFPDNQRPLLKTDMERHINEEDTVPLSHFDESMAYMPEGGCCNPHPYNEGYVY
How it was run: as §1

ERF = molecular target: T6, ERF (Homo sapiens, UniProt P50548 1-548); conditions: protein: recombinant; tags: N-terminal GST; dsDNA, one strand shown
T6 sequence: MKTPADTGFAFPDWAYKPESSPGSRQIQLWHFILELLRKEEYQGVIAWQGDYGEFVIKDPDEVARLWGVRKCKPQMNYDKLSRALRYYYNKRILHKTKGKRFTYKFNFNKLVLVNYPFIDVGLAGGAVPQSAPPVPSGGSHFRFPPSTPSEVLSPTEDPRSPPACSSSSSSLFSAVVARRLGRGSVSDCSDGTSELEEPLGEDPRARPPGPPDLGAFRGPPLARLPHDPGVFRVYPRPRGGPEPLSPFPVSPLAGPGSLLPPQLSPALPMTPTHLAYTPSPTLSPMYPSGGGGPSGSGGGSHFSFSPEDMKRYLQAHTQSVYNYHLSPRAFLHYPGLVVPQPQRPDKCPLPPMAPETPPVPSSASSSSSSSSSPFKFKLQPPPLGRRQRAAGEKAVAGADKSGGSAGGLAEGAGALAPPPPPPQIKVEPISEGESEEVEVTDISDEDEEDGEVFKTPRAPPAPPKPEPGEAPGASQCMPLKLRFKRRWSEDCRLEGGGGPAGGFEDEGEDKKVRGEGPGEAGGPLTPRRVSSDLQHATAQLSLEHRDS
How it was run: as §1

ETV3L = molecular target: T7, ETV3L (Homo sapiens, UniProt Q6ZN32 1-361); conditions: protein: recombinant; tags: N-terminal GST; dsDNA, one strand shown
T7 sequence: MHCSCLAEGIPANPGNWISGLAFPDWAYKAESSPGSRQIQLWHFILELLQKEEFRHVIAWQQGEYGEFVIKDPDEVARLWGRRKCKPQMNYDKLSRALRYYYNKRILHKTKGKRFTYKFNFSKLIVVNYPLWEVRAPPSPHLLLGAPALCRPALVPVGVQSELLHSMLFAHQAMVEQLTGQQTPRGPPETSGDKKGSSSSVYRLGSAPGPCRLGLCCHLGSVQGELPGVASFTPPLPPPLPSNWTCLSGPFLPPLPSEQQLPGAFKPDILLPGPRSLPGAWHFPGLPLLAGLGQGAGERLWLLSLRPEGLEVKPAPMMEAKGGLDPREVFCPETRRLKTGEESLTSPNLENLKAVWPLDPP
How it was run: as §1

ETS2 = molecular target: T8, ETS2 (Homo sapiens, UniProt P15036 1-469); conditions: protein: recombinant; tags: N-terminal GST; dsDNA, one strand shown
T8 sequence: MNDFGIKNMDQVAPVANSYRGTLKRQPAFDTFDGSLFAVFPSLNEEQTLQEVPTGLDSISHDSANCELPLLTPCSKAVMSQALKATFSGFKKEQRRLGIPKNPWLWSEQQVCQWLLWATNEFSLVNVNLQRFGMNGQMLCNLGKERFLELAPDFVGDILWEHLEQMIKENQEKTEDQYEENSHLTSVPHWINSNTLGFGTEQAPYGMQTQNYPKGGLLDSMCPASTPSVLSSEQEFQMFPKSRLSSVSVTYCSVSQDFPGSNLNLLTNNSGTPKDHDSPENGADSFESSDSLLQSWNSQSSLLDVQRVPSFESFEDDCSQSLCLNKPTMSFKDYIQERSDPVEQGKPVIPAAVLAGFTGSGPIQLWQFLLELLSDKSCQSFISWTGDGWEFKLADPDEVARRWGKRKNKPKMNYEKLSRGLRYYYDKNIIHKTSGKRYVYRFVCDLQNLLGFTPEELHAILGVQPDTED
How it was run: as §1

SPDEF = molecular target: T9, SPDEF (Homo sapiens, UniProt O95238 1-335); conditions: protein: recombinant; tags: N-terminal GST; dsDNA, one strand shown
T9 sequence: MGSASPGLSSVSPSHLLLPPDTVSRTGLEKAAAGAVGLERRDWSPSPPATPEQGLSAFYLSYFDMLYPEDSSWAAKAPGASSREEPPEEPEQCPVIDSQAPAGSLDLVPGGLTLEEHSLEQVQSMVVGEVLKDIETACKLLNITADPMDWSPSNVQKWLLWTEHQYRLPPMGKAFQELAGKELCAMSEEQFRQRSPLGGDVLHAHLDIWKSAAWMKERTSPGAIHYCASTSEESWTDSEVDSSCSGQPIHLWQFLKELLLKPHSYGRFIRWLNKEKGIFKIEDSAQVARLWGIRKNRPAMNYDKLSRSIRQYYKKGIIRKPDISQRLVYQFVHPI
How it was run: as §1

ETV7 = molecular target: T10, ETV7 (Homo sapiens, UniProt Q9Y603 1-341); conditions: protein: recombinant; tags: N-terminal GST; dsDNA, one strand shown
T10 sequence: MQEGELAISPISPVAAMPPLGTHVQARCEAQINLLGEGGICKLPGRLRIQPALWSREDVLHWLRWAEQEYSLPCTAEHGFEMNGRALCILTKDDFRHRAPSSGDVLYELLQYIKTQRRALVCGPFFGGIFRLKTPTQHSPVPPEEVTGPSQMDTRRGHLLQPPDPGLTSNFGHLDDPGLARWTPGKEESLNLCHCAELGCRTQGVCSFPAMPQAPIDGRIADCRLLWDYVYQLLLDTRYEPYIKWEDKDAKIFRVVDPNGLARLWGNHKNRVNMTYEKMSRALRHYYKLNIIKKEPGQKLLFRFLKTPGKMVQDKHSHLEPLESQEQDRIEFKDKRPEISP
How it was run: as §1

ELF5 = molecular target: T11, ELF5 (Homo sapiens, UniProt Q9UKW6-2 1-255); conditions: protein: recombinant; tags: N-terminal GST; dsDNA, one strand shown
T11 sequence: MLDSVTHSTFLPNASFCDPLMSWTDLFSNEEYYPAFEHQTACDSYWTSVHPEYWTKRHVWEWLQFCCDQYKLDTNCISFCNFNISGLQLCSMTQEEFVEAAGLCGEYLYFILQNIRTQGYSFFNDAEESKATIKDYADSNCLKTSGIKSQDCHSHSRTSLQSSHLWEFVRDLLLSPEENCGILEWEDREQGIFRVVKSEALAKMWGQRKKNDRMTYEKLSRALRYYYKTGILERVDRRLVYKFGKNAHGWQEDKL
How it was run: as §1

ETV3 = molecular target: T12, ETV3 (Homo sapiens, UniProt P41162-2 1-143); conditions: protein: recombinant; tags: N-terminal GST; dsDNA, one strand shown
T12 sequence: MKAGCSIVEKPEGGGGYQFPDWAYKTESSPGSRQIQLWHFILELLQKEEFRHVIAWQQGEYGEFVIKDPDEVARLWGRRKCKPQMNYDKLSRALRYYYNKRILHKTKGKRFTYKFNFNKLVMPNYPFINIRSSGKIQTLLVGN
How it was run: as §1

ETV6 = ETV6 (Homo sapiens, UniProt P41212 1-452); conditions: protein: recombinant; tags: N-terminal GST; dsDNA, one strand shown
Chain of ETV6 (P41212 whole entry): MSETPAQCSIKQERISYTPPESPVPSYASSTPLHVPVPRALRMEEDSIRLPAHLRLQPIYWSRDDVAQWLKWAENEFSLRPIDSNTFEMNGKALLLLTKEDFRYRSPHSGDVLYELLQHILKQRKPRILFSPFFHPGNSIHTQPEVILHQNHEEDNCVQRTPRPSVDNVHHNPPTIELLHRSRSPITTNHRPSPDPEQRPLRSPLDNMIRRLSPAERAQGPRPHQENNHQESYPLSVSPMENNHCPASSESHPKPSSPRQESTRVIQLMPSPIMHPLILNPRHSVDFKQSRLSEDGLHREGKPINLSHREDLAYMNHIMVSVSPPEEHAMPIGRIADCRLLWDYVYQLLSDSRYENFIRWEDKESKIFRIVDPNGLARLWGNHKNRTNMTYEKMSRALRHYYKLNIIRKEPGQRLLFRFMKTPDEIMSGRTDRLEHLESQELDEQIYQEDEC
How it was run: as §1

TTGTCC
binding signal (FEV): 1.34 fold enrichment (6-mer frequency, TF over GST control)
binding signal (ETV5): 1.42 fold enrichment (6-mer frequency, TF over GST control)
binding signal (HSF1): 1.16 fold enrichment (6-mer frequency, TF over GST control)
binding signal (SPIC): 1.3 fold enrichment (6-mer frequency, TF over GST control)
binding signal (ELF4): 1.26 fold enrichment (6-mer frequency, TF over GST control)
binding signal (ELK4): 1.29 fold enrichment (6-mer frequency, TF over GST control)
binding signal (ETV2): 1.56 fold enrichment (6-mer frequency, TF over GST control)
binding signal (ELF3): 1.24 fold enrichment (6-mer frequency, TF over GST control)
binding signal (CRX): 1.16 fold enrichment (6-mer frequency, TF over GST control)
binding signal (ETV1): 1.23 fold enrichment (6-mer frequency, TF over GST control)
binding signal (ERF): 1.35 fold enrichment (6-mer frequency, TF over GST control)
binding signal (ETV3L): 1.43 fold enrichment (6-mer frequency, TF over GST control)
binding signal (ETS2): 1.38 fold enrichment (6-mer frequency, TF over GST control)
binding signal (SPDEF): 1.45 fold enrichment (6-mer frequency, TF over GST control)
binding signal (ETV7): 1.25 fold enrichment (6-mer frequency, TF over GST control)
binding signal (ELF5): 1.39 fold enrichment (6-mer frequency, TF over GST control)
binding signal (ETV3): 1.36 fold enrichment (6-mer frequency, TF over GST control)
binding signal (ETV6): 1.32 fold enrichment (6-mer frequency, TF over GST control)
